Each structure is given as a SMILES string. Inconclusive results are not listed. Values without a mark were called inactive. Calls come from the whole dose curve; as a rule, active = well fitted activation curve with a large enough effect; inconclusive = small, poorly fitted or top-dose-only effect; inactive = flat fitted curve, though single readings scatter.

The nature of the experiment: Primary redox qHTS assay for identification of artifact compounds. (AID 1845223).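 Note: 0% = DMSO and 100% = reference compound.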 The conditions noted are these: Amplex Red/HRP redox cycling with DTT, fluorescence; series mostly up to 53.8 µM; redox activity (% of DA3003): at the top concentration. In outline:
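Amplex Red (25 uM) and HRP (250 mU/mL) in HBSS, with compounds for 15 min, then 250 uM DTT for 30 min, room temperature, dark. Fluorescence 525/598 nm read; normalized to DMSO and 10 uM DA3003; Hill fit.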
For `O=S(=O)(c1ccc(Cl)cc1)N1CCN(c2ccnc3cc(Cl)ccc23)CC1`, the “redox activity (% of DA3003)” value was -3.44%.
With `COC(=O)c1sccc1S(=O)(=O)Nc1ccc(Nc2ccccc2)cc1OC`, the “redox activity (% of DA3003)” value was -4.82%.
The figure for `CN(CC1COCCO1)S(=O)(=O)Nc1ccc2ccc3ncc(-c4cnn(C)c4)cc3c(=O)c2c1` (stereo not drawn) is 19.9%.
